Assay outcomes as filed in PubChem.
MITF inh – blocks human microphthalmia-associated transcription factor; actives 0.91% (n = 650,000); inhibition, % at 2.6 µM; AlphaScreen MITF homodimerization, bead proximity signal; AID 1259374; in the data active = inhibition above about 50%;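 also: 0% = vehicle wells with protein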
TEAD-YAP inh – TEAD-YAP interaction inhibition; inhibition, % at 9.12 µM; AID 1259422; actives 1.4% (n = 640,000); HEK-TIYL cells, TEAD-Gal4/YAP UAS-luciferase luminescence; in the data active = inhibition above about 32%;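 also: 0% = median of test compound wells and 100% = reference inhibitor wells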
FBW7 act – activators of human E3 ligase FBW7; actives 0.13% (n = 650,000); AlphaScreen FBW7–phospho-cyclin E peptide binding, activator screen; normalized activity (activation), % at 26.1 µM; in the data active = normalized activity above about 1.9%;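 also: purified mutant Fbw7 with reduced substrate affinity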
GPR151 activ – activates the human receptor GPR151; Q8TDV0; PathHunter beta-arrestin GPR151 cells, luminescence; actives 1% (n = 650,000); activation, % at 11.2 µM; AID 1508602; in the data active = activation above about 4.9%;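 also: 0% = median of compound wells and 100% = cells with positive control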
GPR151 confirm – confirmation of human GPR151 activators; shares compounds with GPR151 activ; GPR151 PathHunter beta-arrestin cells, luminescence, 90 min; % of EA-reagent control over plate median; activation, % at 11.2 µM; 6,700 tested, under 10 active; AID 1508609;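 active = mean percent activation across replicates above the confirmation screen cutoff of 4.91%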
GPR119 ag – counter-screen for GPR151 activators: effect on human GPR119; shares compounds with GPR151 activ; actives 0.3% (n = 6,700); GPR119 PathHunter beta-arrestin cells, luminescence, 90 min; 0 = compound-well median, 100 = enzyme-acceptor control; activation, % at 11.2 µM;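 active = mean percent activation in the counterscreen above 29.09%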;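 also: counterscreen on off-target GPR119 to flag nonselective hits from the GPR151 activator screen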
Target sequence (Q8TDV5 whole entry, looked up): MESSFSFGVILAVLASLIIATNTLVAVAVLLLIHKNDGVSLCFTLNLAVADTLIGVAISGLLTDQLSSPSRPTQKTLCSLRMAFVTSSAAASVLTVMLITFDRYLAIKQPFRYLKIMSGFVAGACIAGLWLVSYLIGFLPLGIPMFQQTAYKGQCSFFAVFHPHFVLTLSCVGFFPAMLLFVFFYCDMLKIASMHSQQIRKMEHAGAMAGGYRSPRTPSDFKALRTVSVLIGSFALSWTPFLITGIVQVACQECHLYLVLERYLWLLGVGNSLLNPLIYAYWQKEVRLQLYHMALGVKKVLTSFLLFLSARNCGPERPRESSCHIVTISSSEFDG
* = called active by the depositor; / = no result given. Rows were chosen to be rich in hits. Some 3.4% of all compounds tested hit in one or more screens of this group.

SMILES	MITF inh	TEAD-YAP inh	FBW7 act	GPR151 activ	GPR151 confirm	GPR119 ag
Cc1ccccc1OCc1n[nH]c(=S)n1C	-6	5	0	7.2*	0	-1
COc1ccc(/C=C/C(=O)Nc2nc3c(s2)C(=O)CC(C)(C)C3)cc1	6	0	0	5.4*	0	1
O=C1CCC(N2CCCC2)CCN1Cc1ccccc1Cl (centres undefined)	0	0	0	0	/	/
COC(=O)C1=CN(C(C)C)C=C(C(=O)OC)C1c1ccccc1Br	3	-9	2	-1	/	/
Cc1ccc(NC(=O)c2ccc(NCCCN3CC(C)CC(C)C3)c([N+](=O)[O-])c2)cc1F (centres undefined)	-5	-11	0	0	/	/
COC(=O)c1cc(-c2ccccc2)sc1NC(=O)CN1C(=O)c2ccccc2C1=O	6	5	0	15*	0	2
COc1ccccc1N1CC(C(=O)Nc2nnc(SC3CCCC3)s2)CC1=O (centres undefined)	3	11	0	6.2*	1	1
CCN(CCO)c1cc(NC(C)C)c2c3c(onc13)-c1ccccc1C2=O	24	12	0	7.1*	1	13
COc1ccc(OCC(=O)Nc2ccc3oc(=O)ccc3c2)cc1	-1	10	0	5.8*	0	9
CCOc1ccc(CNC(=O)Cc2cn(C)c3ccccc23)cc1	18	5	0	0	/	/
COC(C(=O)Nc1c(F)cccc1F)c1ccccc1 (centres undefined)	1	-1	1	5.9*	0	-8
CCCN(CCC)CCCNC(=O)C1CCC(=O)N1C(C)C (centres undefined)	0	-10	0	1	/	/
O=C(NC(=O)c1ccc(Cn2cc(C(F)(F)F)ccc2=O)cc1)Nc1cccnc1	-8	0	0	5.2*	-1	-11
CCCCN1C(=O)c2c(Oc3cccc(OC)c3)cc([N+](=O)[O-])cc2Oc2ccccc21	0	-9	0	0	/	/
Cc1cccc(-c2nnc(C3CCN(S(=O)(=O)c4ccc([N+](=O)[O-])cc4C)CC3)o2)c1	13	-2	0	0	/	/
COc1cc(NC(=O)c2cccc(-n3ncc4cc(Nc5ccccc5Cl)ccc43)c2)cc(OC)c1OC	-4	23	0	-1	/	/
CC(C)CCNC(=O)c1cc2c(s1)CS(=O)(=O)C2	11	1	0	6.5*	0	10
Cc1cccc(COc2ccc3c(c2)oc(=O)c2ccccc23)c1	-4	7	0	0	/	/
Cc1csc(CN(C)C(=O)CC2C(=O)NCCN2CCC(C)C)n1 (centres undefined)	14	11	0	1	/	/
COc1cccc(CN2C(=O)C3C(C(=O)Nc4cccc(C)c4)C4C=CC3(O4)C2C(=O)NC2CCCCC2C)c1 (centres undefined)	-4	3	0	5.5*	0	9
CCC(C)(C)NS(=O)(=O)c1cc(Br)cnc1N	3	-3	0	6.0*	0	9
COc1ccc(/C=C/C(=O)NCCCN2CCC(N(C)C3CCCCC3C)CC2)cc1 (centres undefined)	-1	1	0	1	/	/
CSCCC(=O)N1CCC2(CC1)CC2C(=O)N1CCN(C/C=C/c2ccccc2)CC1 (centres undefined)	15	4	0	-1	/	/
Cc1cccn2c(CN(C)Cc3nc4ccccc4s3)c(C(=O)N3CCCCC3)nc12	9	9	0	-1	/	/
O=C(Cc1cn(-c2ccc(N3CCCC3CO)nn2)c2ccccc12)NCCCN1CCCC1=O (centres undefined)	0	13	0	-1	/	/
SMILES	MITF inh	TEAD-YAP inh	FBW7 act	GPR151 activ	GPR151 confirm	GPR119 ag
COCCNC(=O)/C(C#N)=C/C=C/c1ccccc1	6	-14	0	6.0*	3	0
Cc1ncc(CO)c2cc(-c3nnc(Nc4ccccc4F)s3)c(=O)oc12	-3	-15	0	5.8*	-2	-14
O=C(Nc1ccc2nn(-c3ccccc3)nc2c1)C(F)(F)F	-17	-16	0	0	/	/
O=C(NC1CCS(=O)(=O)C1)/C(=C/c1cn(-c2ccccc2)nc1-c1cccs1)NC(=O)c1ccccc1 (centres undefined)	-7	16	0	5.8*	2	15
COc1ccc(CC2(CO)CCN(S(=O)(=O)c3ccc(C(C)=O)cc3)CC2)cc1	-5	-5	0	1	/	/
Cc1cnc(-c2ccc(C(=O)NC3CC3)cc2)nc1NCCCN1CCCC1=O	11	4	0	5.2*	1	5
FC(F)(F)c1ccc(Cn2cnc3c(NC4CCN(Cc5ccccc5)CC4)nc(-c4csc5ccccc45)nc32)cc1	-3	8	0	7.0*	0	3
Cc1ccc(CC(=O)Nc2ccc(S(=O)(=O)Nc3nccs3)cc2)cc1	10	2	0	0	/	/
C=CCSc1nnc2c(n1)OC(c1cc(Br)c(OC(C)=O)c(OC)c1)N(C(C)=O)c1ccccc1-2 (centres undefined)	16	-16	0	-1	/	/
COc1ccc(-n2nc3ccc(NC(=O)c4ncn[nH]4)cc3n2)cc1Cl	9	0	0	5.0*	0	-2
COc1cc(Br)c(/C=C(\C#N)c2nn(-c3ccccc3)c(N)c2C#N)cc1OC	-2	-22	0	0	/	/
CCOC(=O)N1CCc2c(sc(NC(=O)/C=C/c3ccccc3Cl)c2C#N)C1	-6	-2	0	-1	/	/
O=C1NC(=S)S/C1=C\c1ccc(O)cc1O	10	2	0	-1	/	/
COc1ccc2c(c1)c(CC(=O)Nc1ccc(NC(C)=O)cc1)c(C)n2C(=O)c1ccc(Cl)cc1	-8	/	/	6.2*	0	11
CCOC(=O)C1=C(CC)OC(N)=C(C#N)C1c1ccc(O)c(OCC)c1 (centres undefined)	-40	-2	0	-1	/	/
O=C(Cc1ccc(Cl)cc1)Nc1ccc(CN2CCOCC2)cc1	-4	-7	0	-1	/	/
CCCCC/C=C/C=C1/C(=O)C[C@H](O)[C@@H]1C/C=C\CCCC(=O)O	15	/	/	5.6*	0	-9
CCN1CCN(C(CC(C)C)c2nnnn2Cc2ccc3c(c2)OCO3)CC1 (centres undefined)	3	-3	0	5.3*	1	6
O=C(NCCc1ccc(O)cc1)c1ccc2nc(N3CCN(Cc4ccc5c(c4)OCO5)CC3)sc2c1	5	23	0	-1	/	/
Nc1nc(SCC(=O)NCc2ccccc2)[nH]c(=O)c1-c1ccccc1	3	8	0	6.8*	0	0
CCOC(=O)c1cccc(NC(=O)CCc2c(C)nc3nc(CN)nn3c2C)c1	3	12	0	5.9*	-2	-20
CCOCCCNC1CCN(c2ccc(NC(=O)c3cccc(Cl)c3)cc2)CC1	12	27	0	17*	0	21
CCOC(=O)c1c(C)n(C)c2ccc(OCC(O)Cn3nnc4ccccc43)cc12 (centres undefined)	12	12	0	6.0*	0	4
